High-throughput results: PubChem, several laboratories
Most compounds without a hit are left out; they make up all but 4.1% or so of the library.
MITF TRPM1 inh – inhibitors of MITF-dependent TRPM1 promoter reporter, primary screen, cell-based, SK-MEL-5, single point, luciferase. SK-MEL-5 TRPM1 promoter luciferase, 24 h. AID 488899, 2010. 330,000 compounds, 0.83% hits. inhibition, % at 12.5 µM;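 active means mean inhibition across replicates of 60% or more, whatever share of single replicates reaches that level; inconclusive means some that reach 60%, reason not given; inactive means mean inhibition across replicates below 60%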
TROY signal inh – inhibitors of TROY-driven NF-kB signaling, primary screen, Q293 LMP1-TROYcd cells, NF-kB luciferase, uHTS. Q293 LMP1-TROYcd NF-kB luciferase reporter, 4 h. inhibition, % at 10 µM. 360,000 compounds, 0.98% hits;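 active means compounds whose plate-normalised and pattern-corrected inhibition of the luciferase reporter signal at the single screening dose is 50% or more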
EBV LMP1 NFkB – EBV LMP1-driven NF-kappaB luciferase reporter inhibitors, primary screen, cell-based, luminescence, single point; LMP1-induced NF-kappaB luciferase reporter cells; inhibition, % at 12.5 µM; 350,000 compounds, 0.69% hits; AID 504558, 2011; in the data active means inhibition above about 41%; inconclusive means no clear call, values can overlap the other calls
TWEAK Fn14 block – inhibitors of TWEAK-Fn14 signaling, primary screen, luciferase reporter cells, uHTS; 360,000 compounds, 2% hits; AID 1159606, 2016; inhibition, % at 10 µM; TWEAK-stimulated Fn14 reporter cells, luciferase luminescence, 8 h; in the data active means inhibition above about 50%
Peg3 prom inh – Peg3 promoter-driven luciferase inhibitors, primary screen, cell-based, HeLa, luciferase luminescence | 360,000 compounds, 1.7% hits | HeLa PEG-Prom luciferase reporter, overnight | inhibition, % at 20 µM | AID 588405, 2011;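 active means inhibition of at least 50% at 20 µM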
Shn3 inh set2 – reduction of Shn3 3'UTR firefly luciferase signal, primary screen, Schnurri-3 inhibitor project, cell-based, Clone20 osteoblasts, set 2. Clone20 osteoblast Shn3 3'UTR firefly luciferase, 24 h. inhibition, % at 12.5 µM. 360,000 compounds, 0.52% hits. AID 588674, 2011;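 active means mean inhibition of at least 75% with every replicate also reaching 75%; inconclusive means mean inhibition at least 75% but some replicate below; inactive means mean inhibition below 75%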
A number is an active result; n = inactive; u = inconclusive; x = no result shown.

SMILES | MITF TRPM1 inh | TROY signal inh | EBV LMP1 NFkB | TWEAK Fn14 block | Peg3 prom inh | Shn3 inh set2
CCN1C(=O)/C(=C\N(C)C)c2ccccc21 | n | n | n | n | n | n
CCOc1ccc(C(=O)N(CC)CC(=O)Nc2ccc3c(c2)OCCO3)cc1OCC | n | n | n | n | n | n
O=C(CSC1=NCCS1)Nc1ccnc2ccccc12 | n | n | n | 51.5 | n | n
O=C1C(=O)c2cccnc2-c2ncccc21 | x | 66 | x | 103 | 102 | 95
COc1ccc(N2C(=O)CC(Sc3nc(C)cc(C)c3C#N)C2=O)cc1 (stereo not drawn) | n | n | n | n | n | n
CCc1nnc(NC(=O)c2cccc(S(=O)(=O)N3CCN(C)CC3)c2)s1 | x | n | n | n | n | n
CCC1CCCCN1CCCNC(=O)C1CCCN(c2ncnc3c2nc2n3CCCCC2)C1 (stereo not drawn) | n | n | n | n | n | n
COc1cc(N2CCCC2)c(OC)cc1/C=C(/C#N)c1ccc(Br)cc1 | n | n | n | n | 52.7 | n
CC(NC(=O)c1cccc(N(C)C)c1)c1ccc(-n2ccnc2)cc1 (stereo not drawn) | n | n | n | n | n | n
Cc1ccc2c(Cl)cc(Cl)c(OCC(=O)Nc3cc(S(=O)(=O)N(C)C)ccc3C)c2n1 | n | n | n | 79.9 | n | n
COC(=O)c1ccc(C(=O)OC)c(NC(=O)C2CC(=O)N(C3CCCC3)C2)c1 (stereo not drawn) | n | n | n | n | n | n
Cc1ccc(/C=N/Nc2nc3ccccc3s2)o1 | n | n | n | 60 | n | n
CC1=C(C(=O)OCc2ccccc2)C(c2cccc([N+](=O)[O-])c2)NC(=O)N1 (stereo not drawn) | n | n | n | n | n | n
COc1ccc(-c2cc3nc(CCl)[nH]c(=O)c3s2)cc1 | n | n | 49.2 | 63.0 | n | n
COc1ccc(Oc2ccc(/C=C/C(=O)c3ccc(O)cc3)cc2[N+](=O)[O-])cc1 | 81 | 77 | n | 69 | 108 | n
Nc1ccc(-c2nc3cc([N+](=O)[O-])ccc3o2)cc1 | n | n | n | n | n | n
N/C(=N/OC(=O)c1ccccc1Cl)c1ncc([N+](=O)[O-])s1 | n | n | n | 50.4 | n | n
COc1cccc(-c2cc(C(=O)Nc3ccncc3)c3ccccc3n2)c1 | n | n | n | 88.9 | n | n
CCCCC(=O)Nc1nc2c(s1)COc1ccccc1-2 | n | n | n | n | n | n
O=C(CN1C(=O)CCC1=O)NNc1ccc2ccccc2c1 | n | 66.9 | n | 70.3 | n | n
COc1ccc(CCNC(=O)C2CCN(C(=O)c3ccc(Br)cc3)CC2)cc1OC | n | n | n | n | n | n
CCCN(CC1CC1)c1nc(C)nc(Nc2c(Cl)cc(Cl)cc2Cl)c1Cl | n | n | 78 | n | n | n
CC(C)OC(=O)CC1C(=O)NCCN1C(=O)COc1ccc(C(C)(C)C)cc1 (stereo not drawn) | n | n | n | n | n | n
O=C(c1cc2cc(Cl)ccc2[nH]1)N1CCN(c2ccccn2)CC1 | n | n | n | n | n | n
Cc1ccc2nc(-c3cccnc3)oc2c1 | n | n | n | n | n | n
SMILES | MITF TRPM1 inh | TROY signal inh | EBV LMP1 NFkB | TWEAK Fn14 block | Peg3 prom inh | Shn3 inh set2
Cc1cccc(C(C)C)c1NC(=O)c1ccc(OCC2CCCO2)cc1 (stereo not drawn) | n | n | n | n | n | n
Cc1onc(-c2c(F)cccc2Cl)c1C(=O)Nc1cccc(S(=O)(=O)NC2=NCCC2)c1 | n | n | n | n | n | n
Cc1ccc(NCC(=O)N2CCN(S(=O)(=O)c3ccccc3)CC2)cc1F | n | n | n | n | n | n
CCOc1ccc(NC(=O)/C=C/c2ccccc2)c([N+](=O)[O-])c1 | n | n | n | n | n | n
O=S(=O)(N(Cc1ccccc1)[C@H](CO)Cc1ccccc1)N(Cc1ccccc1)[C@H](CO)Cc1ccccc1 | n | n | n | n | n | n
O=C(Nc1ccccc1)Nc1cccc(C(F)(F)F)c1 | n | n | n | n | n | n
O=C(OCC(=O)N1CCN(C(=O)c2ccco2)CC1)c1cc(-c2ccccc2)nc2ccccc12 | n | x | n | n | n | n
COC(=O)c1ccccc1NC(=O)C(C)c1ccc([N+](=O)[O-])cc1 (stereo not drawn) | n | n | 62 | n | n | n
COc1cccc(C(=O)C(C#N)=C(SC)SC)c1 | 82 | n | n | n | 102 | n
c1ccc(Nc2ccccc2)cc1 | n | n | n | n | n | n
Cc1cc(C[n+]2cc(Cl)ccc2N)c2ncccc2c1 | n | n | n | n | n | n
C=CCNC(=S)N/N=C(\C)c1ccccn1 | n | n | 79.6 | 108.4 | 74.7 | 91.5
CC(C)OC(=O)C(C(=O)C(F)(F)F)c1cc(NS(=O)(=O)c2ccc3ccccc3c2)c2ccccc2c1O (stereo not drawn) | n | 68 | n | 62 | n | n
COc1cc(SC#N)ccc1N=Cc1c(C)[nH]n(-c2ccc(C)c(C)c2)c1=O | 88 | n | n | n | 100 | u
COc1ccc(/C=C/C(=O)c2ccccc2)cc1COc1ccc(F)cc1 | n | n | n | n | n | n
COc1cccc(/C=N/NC(=S)Nc2cccc(S(=O)(=O)N(C)C)c2)c1 | n | n | n | n | n | n
COCCNC(=O)C1(C)CCN(Cc2ccc(C(C)C)cc2)C1 (stereo not drawn) | x | n | x | n | n | n
O=C(Nc1ccccc1)C1C2CCC3C(CCC21)C3(Cl)Cl (stereo not drawn) | n | n | n | n | n | n
CC(=O)Nc1ccc(C=NNC(=O)c2ccc(NS(=O)(=O)c3cccs3)cc2)cc1 | n | n | n | n | 100 | n
CCOC(=O)c1ccc(-c2ccc(/C=C(\C#N)C(=O)NCc3cccs3)o2)cc1 | n | n | n | n | 72 | n
CCOc1ccc(C(=O)C(CCC(CN(C)C)C(=O)c2ccc(OCC)cc2)CN(C)C)cc1 (stereo not drawn) | 103 | 50 | 67 | 102 | 106 | 98
COc1ncnc2c1N[C@@](C)(O)c1c(F)c(F)c(F)c(F)c1S2 | n | n | n | n | n | n
COc1cc(OC)cc(-c2c(-c3cccs3)c3cc(-c4ccc5[nH]ccc5c4)ccc3n2C)c1 | n | n | n | n | n | n
Cc1ccc2cc(C)c3nnc(SCC(=O)NCc4ccco4)n3c2c1 | n | n | n | 52 | n | n
CCOC(=O)[C@@H]1[C@H]2COc3cc(OC)ccc3[C@H]2N2C(=O)N(c3ccc(C(F)(F)F)cc3)C(=O)[C@]12C | n | n | n | 74 | n | n
CC12CCC(C(=O)Nc3ccc4c(c3)OCCO4)(OC1=O)C2(C)C (stereo not drawn) | n | 70 | n | 83 | n | n
